Assay results as given in PubChem BioAssay (NCATS).
Results filed as inconclusive are left out. Calls of active or inactive are those of the source. Calls follow the shape of the dose curve; as a rule, active = well fitted cell-killing curve with a large enough effect; inconclusive = small, poorly fitted or top-dose-only effect, or effect the other way; inactive = no such curve, though single readings can be large or run the other way.

Assay: qHTS of pediatric cancer cell lines to identify multiple opportunities for drug repurposing: Confirmatory screen for LAN-5 cells (AID 1347113); also: nearly all actives have a fitted effect of over 65% in size
Details: LAN-5 neuroblastoma cell viability; series mostly up to 45.9 µM; activity change, negative = cytotoxicity: at the top concentration
From the text: Drug repurposing or repositioning has been offered as a strategy for drug development in oncology programs. This approach has special potential for childhood cancers and other rare or orphan diseases, where the expected return on new drug development has been a disincentive to pharmaceuticals.
In this project we exploit the poly-pharmacology of drugs to discover new indications via phenotypic screening of a panel of 19 well-characterized cell lines derived from solid tumors seen in children and adolescents. The goal is to identify approved drugs with previously unrecognized anticancer properties that has the potential to reveal new mechanisms and biological processes involved in carcinogenesis or drug resistance. We employed a titration-based paradigm (quantitative high-throughput screening or qHTS), where all compounds were tested at multiple concentrations for their effect on cell viability. Concentration-response curves (CRCs) were derived directly from the primary screen, and both potency and efficacy values were used to identify compounds with robust bioactivity profiles. We screened the NIH Chemical Genomics Center (NCGC) Pharmaceutical Collection (NPC) and Mechanism Interrogation Plate (MIPE) small molecule collections of approved and investigational compounds against these cell lines; and measured metabolically active cells after 48 hours of compound treatment as a proxy for cell viability.
Assay Submitter: Nathalia J. Martinez, National Center for Advancing Translational Sciences, National Institutes of Health, Rockville, MD, USA; email: natalia.martinez@nih.gov
[1] Shen, M et al. Quantitative high-throughput phenotypic screening of pediatric cancer cell lines identifies multiple opportunities for drug repurposing. Oncotarget 2017 Dec 19;9(4):4758-4772. PMID 29435139.
The cells were obtained from University of North Carolina (UNC), Pediatric Preclinical Testing Program (PPT), and Coriell Institute (CI).
qHTS cell viability assay:
Cells were assayed in growth media at a density of 500-1,000 cells/well. Five microliters of cells were dispensed into 1,536-well, white, solid-bottom, TC-treated plates (Greiner Bio One) using a multidrop dispenser and incubated at 37 degrees C, 5% CO2, under a humidified atmosphere for 5 hours. Twenty-three nanoliters of compounds and controls (neutral control DMSO or positive control bortezomib at final concentration of 2.3 µM) were subsequently transferred by Kalypsys pintool. For primary screens, the MIPE collection was tested at 11-point dilutions (final concentrations range from 0.78 nM to 46 µM) and the NPC collection at 8-point dilutions (final concentrations range from 0.59 nM to 46 µM). Compounds tested in follow-up screens were assayed at 11-point dilutions. Cells were incubated for 48 hours, followed by addition of 3 µL of CellTiter-Glo (Promega). After a 15 min incubation at room temperature, samples were analyzed for luminescence intensity using a ViewLux High-throughput CCD imager equipped with clear filters.
% is scaled to controls: 0 for no effect and ±100 for the full control effect; potency is read from the fitted curve at half-maximal effect.

Row | SMILES | activity change, negative = cytotoxicity | Potency | outcome
1 | CCC(=O)N1CCN(c2ccc(-n3c(=O)ccc4cnc5ccc(-c6cnc7ccccc7c6)cc5c43)cc2C(F)(F)F)CC1 | 19% (inactive) | – | –
2 | CC1(C)CC(=O)c2c(C(F)(F)F)nn(-c3ccc(C(N)=O)c(NC4CCC(O)CC4)c3)c2C1 (stereo not given) | – | 185 nM (active) | –
3 | CC1C(=O)OC2C(O)C34C5CC(C(C)(C)C)C36C(OC(=O)C6O)OC4(C(=O)O5)C12O (stereo not given) | -11.9% (inactive) | – | –
4 | Cc1c(C(=O)Nc2ccc(N3C[C@@H](C)O[C@@H](C)C3)nc2)cccc1-c1ccc(OC(F)(F)F)cc1 | -26.3% (inactive) | – | –
5 | CC1(C)OC2CC3C4CC(F)C5=CC(=O)C=CC5(C)C4C(O)CC3(C)[C@]2(C(=O)CO)O1 (stereo not given in full) | – | – | inactive
6 | COC(=O)[C@H](c1ccccc1Cl)N1CCc2sccc2C1 | – | – | inactive
7 | CCC[C@H](N[C@@H](C)C(=O)N1[C@@H]2CCCC[C@H]2C[C@H]1C(=O)O)C(=O)OCC | 3.49% (inactive) | – | –
8 | CC[C@]1(O)C[C@H]2CN(CCC3=c4ccccc4=N[C]3[C@@](C(=O)OC)(c3cc4c(cc3OC)N(C)[C@H]3[C@@](O)(C(N)=O)[C@H](O)[C@]5(CC)C=CCN6CC[C@]43[C@@H]65)C2)C1 | – | 147 nM (active) | –
9 | Cc1ccc2c(c1)C(=O)[C@]1(O)CCN(c3ccccc3)C1=N2 | -26.1% (inactive) | – | –
10 | COC1CCC(C(=O)c2ccc3nc4c(cc3c2)CCCO4)CC1 (stereo not given) | 6.91% (inactive) | – | –
11 | CCC(=O)OCC(=O)[C@@]1(OC(=O)CC)[C@@H](C)C[C@@H]2[C@H]3CCC4=CC(=O)C=C[C@]4(C)[C@@]3(F)[C@@H](O)C[C@@]21C | -1.02% (inactive) | – | –
12 | CN(C)CC[C@H](CSc1ccccc1)Nc1ccc(S(=O)(=O)NC(=O)c2ccc(N3CCN(Cc4ccccc4-c4ccc(Cl)cc4)CC3)cc2)cc1[N+](=O)[O-] | – | 414 nM (active) | –
13 | Cc1ccccc1-n1c(Cn2nc(-c3cccc(O)c3)c3c(N)ncnc32)nc2cccc(C)c2c1=O | -5.69% (inactive) | – | –
14 | CO[C@H]1/C=C\O[C@@]2(C)Oc3c(C)c(O)c4c(O)c(c(C=NN5CCN(C6CCCC6)CC5)c(O)c4c3C2=O)NC(=O)C(C)=CC=C[C@H](C)[C@H](O)[C@@H](C)[C@@H](O)[C@@H](C)[C@H](OC(C)=O)[C@H]1C | -16.9% (inactive) | – | –
15 | COc1cc([C@@H]2c3cc4c(cc3[C@@H](O[C@@H]3O[C@@H]5CO[C@@H](C)O[C@@H]5[C@H](O)[C@@H]3O)[C@H]3COC(=O)[C@H]23)OCO4)cc(OC)c1O | – | 1470 nM (active) | –
16 | CCC[C@H](Nc1nc(-c2ccc(NC(=O)NCC)c(OC)c2)ncc1C)c1cccnc1 | – | 414 nM (active) | –
17 | CCOC(=O)[C@H](CCc1ccccc1)N[C@@H](C)C(=O)N1CCCC1C(=O)O (stereo not given in full) | – | 9270 nM (active) | –
18 | CN[C@@H]1CN(c2ccc3c(=O)c(C(=O)O)cn(-c4nccs4)c3n2)C[C@@H]1OC | – | 1820 nM (active) | –
19 | Nc1ncnc2c1ncn2[C@@H]1O[C@H](CO)[C@@H](O)[C@@H]1O | – | 13100 nM (active) | –
20 | C=C1[C@H](n2cnc3c(=O)[nH]c(N)nc32)C[C@H](O)[C@H]1CO | – | – | inactive

Row | SMILES | activity change, negative = cytotoxicity | Potency | outcome
21 | COc1cc2nccc(Oc3ccc(NC(=O)Nc4cc(C)on4)c(Cl)c3)c2cc1OC | -23.7% (inactive) | – | –
22 | COc1cc(CNC(=O)CCCCC=CC(C)C)ccc1O | -7.48% (inactive) | – | –
23 | CCCCn1c(=O)n(Cc2ccccc2F)c(=O)c2[nH]c(Cc3ccc(NC(C)=O)cc3)nc21 | 25.9% (inactive) | – | –
24 | Cc1cnc(-c2cc(N3CCN(C(=O)CCS(C)(=O)=O)CC3)ncc2Cl)c(C)c1 | -2.1% (inactive) | – | –
25 | N#CC(=C1Nc2ccccc2S1)c1ccnc(OCc2ccc(CN3CCOCC3)cc2)n1 | -6.27% (inactive) | – | –
26 | CCC(C)SSc1ncc[nH]1 (stereo not given) | – | 13100 nM (active) | –
27 | CC(C)(C)c1[nH]cnc1C=c1[nH]c(=O)c(=Cc2ccccc2)[nH]c1=O | – | 11.4 nM (active) | –
28 | CN(C)CCN(C)C(=O)c1ccc(NC(=O)Nc2ccc(-c3nc(N4CCOCC4)c4ccn(CC(F)(F)F)c4n3)cc2)cc1 | – | 414 nM (active) | –
29 | CC(C)CN(C[C@H](O)[C@H](Cc1ccccc1)NC(=O)O[C@H]1CCOC1)S(=O)(=O)c1ccc(N)cc1 | 15.4% (inactive) | – | –
30 | C[C@@]1(C(=O)Nc2ccc(F)nc2)CCCN1c1nc(Nc2cc(C3CC3)[nH]n2)c2cccn2n1 | – | 147 nM (active) | –
31 | C[C@@H]1[C@H](O)[C@@H](C)C=CC=CC=CC=CC=CC=CC=C[C@H](O[C@@H]2O[C@H](C)[C@H](O)[C@H](N)[C@@H]2O)C[C@@H]2O[C@](O)(C[C@@H](O)C[C@@H](O)[C@H](O)CC[C@@H](O)C[C@@H](O)CC(=O)O[C@H]1C)C[C@H](O)[C@@H]2C(=O)O | 29% (inactive) | – | –
32 | CC(=O)N1CCN(c2ccc(OCc3nn(C)c(C)c3-c3cccc4c(CCCOc5cc(C)c(Cl)c(C)c5)c(C(=O)O)n(Cc5cccnc5)c34)cc2)CC1 | 7.55% (inactive) | – | –
33 | Nc1ccc(-c2ccc3ncc4ccc(=O)n(-c5cccc(C(F)(F)F)c5)c4c3c2)cn1 | – | 165 nM (active) | –
34 | CC(C)C[C@H](NC(=O)c1cc2ccccc2s1)C(=O)N1CCN(C(=O)[C@H](CO)NS(=O)(=O)c2ccc(Cl)cc2Cl)CC1 | – | 23300 nM (active) | –
35 | CCNC(=O)c1noc(-c2cc(C(C)C)c(O)cc2O)c1-c1ccc(CN2CCOCC2)cc1 | – | 52.2 nM (active) | –
36 | COC(=O)Nc1ccc(-c2nc(N3CCOCC3)c3cnn(C4CCN(C(=O)OC)CC4)c3n2)cc1 | – | 8270 nM (active) | –
37 | Cc1ccc(C(=O)N(CCCN)[C@@H](c2oc3cc(Cl)ccc3c(=O)c2Cc2ccccc2)C(C)C)cc1 | – | 14700 nM (active) | –
38 | NC(N)=Nc1nc(CSCCC(N)=NS(N)(=O)=O)cs1 | – | – | inactive
39 | O=C(CC12CC3CC(CC(C3)C1)C2)Nc1cccc2nc(NCCNCCO)ccc12 | -21.9% (inactive) | – | –
40 | C=CC(=O)Nc1cccc(Sc2nc(Nc3ccc(N4CCN(C)CC4)cc3)ncc2Cl)c1 | – | 9270 nM (active) | –
